Values joined by “and” are separate entries in the source; they are usually repeats but may differ in a detail not shown here. Equal values may be shown once. The panel holds about 83,000 compounds, 20% with a hit somewhere; the sample as a whole holds those more often.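 Activity criterion: percent growth below 10, measured after cells in 96-well plates were exposed to a single compound concentration for 48 hours.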 The source holds several records for some structures; these can differ, active in one and inactive in another. Active and inactive are the calls of the source.
Tests used:
Assay in all cases: NCI-60 one-dose screen, 48 h (100 = growth as untreated, 0 = no growth, -100 = all killed)
Conditions in all cases: 10 µM unless noted
NCI-H23 lung = tested on: NCI-H23 lung
NCI-H226 lung = tested on: NCI-H226 lung
NCI-H322M lung = tested on: NCI-H322M lung
HOP-62 NSCLC = tested on: HOP-62 NSCLC
NCI-H460 lung = tested on: NCI-H460 lung
HOP-92 NSCLC = tested on: HOP-92 NSCLC
NCI-H522 lung = tested on: NCI-H522 lung
A549/ATCC NSCLC = tested on: A549/ATCC NSCLC
786-0 renal = tested on: 786-0 renal
COLO 205 colon = tested on: COLO 205 colon

Measured: growth

OC1CCC(Oc2cccc3cnc(Nc4ccc5nc[nH]c5c4)nc23)CC1 (stereo not given)
4.89% (active) and 25.8% (inactive): NCI-H460 lung
-30.1% (active) and 34.8% (inactive): COLO 205 colon
active: HOP-62 NSCLC -24.5% and 5.23%
9.66% (active) and 31.6% (inactive): NCI-H226 lung
inactive: NCI-H322M lung 12.2% and 50.6% | HOP-92 NSCLC 14.2% and 40.3% | 786-0 renal 15.5% and 38.8%
-9.62% (active) and 28.9% (inactive): A549/ATCC NSCLC
-21.5% (active) and 25.5% (inactive): NCI-H23 lung
-21.9% (active) and 54% (inactive): NCI-H522 lung

Cc1cc(C)c(N)c(Br)c1
inactive: NCI-H23 lung 101% and 83.8% | NCI-H226 lung 106% | NCI-H322M lung 130% and 105% | HOP-62 NSCLC 92.6% and 165% | NCI-H460 lung 114% and 101% | HOP-92 NSCLC 82.2% | NCI-H522 lung 95.2% and 87.9% | A549/ATCC NSCLC 104% and 106% | 786-0 renal 102% and 93.6% | COLO 205 colon 102% and 105%

CCOc1ccc2nc3cc(N)ccc3c(N)c2c1
inactive: NCI-H23 lung 46.3% and 40.5% | NCI-H226 lung 20.2% and 44.6% | NCI-H322M lung 36.7% and 28.8% | HOP-62 NSCLC 23% and 26.8% | NCI-H460 lung 29.3% and 61.9% | HOP-92 NSCLC 58.3% | A549/ATCC NSCLC 77.6% and 77.2% | 786-0 renal 24.2% and 13.8% | COLO 205 colon 71.1% and 75.9%
0.893% (active) and 10.4% (inactive): NCI-H522 lung

O=C1OC(Oc2ccc(Br)cc2)(c2ccccc2)c2ccccc21 (stereo not given)
inactive: NCI-H23 lung 91.1% and 80.5% | NCI-H226 lung 75.6% and 83.7% | NCI-H322M lung 99.3% and 127% | HOP-62 NSCLC 113% and 107% | NCI-H460 lung 91.3% and 87.8% | HOP-92 NSCLC 95.7% and 65.6% | NCI-H522 lung 69% | A549/ATCC NSCLC 82.6% and 88% | 786-0 renal 101% and 73.2% | COLO 205 colon 105% and 111%

O=C(CCl)c1ccc2c(c1)Nc1ccccc1S2
inactive: NCI-H23 lung 90.7% and 94.2% | NCI-H226 lung 89.4% and 91.2% | NCI-H322M lung 102% and 92.7% | HOP-62 NSCLC 97.6% and 99.8% | NCI-H460 lung 110% and 105% | HOP-92 NSCLC 101% | A549/ATCC NSCLC 100% and 106% | 786-0 renal 63.6% and 79.1% | COLO 205 colon 110% and 86.7%
66.1% (inactive) and -35.2% (active): NCI-H522 lung

CC1=C[C@H]2c3c(c(O)c(O)c4oc5cc(O)cc(O)c5c(=O)c34)[C@H](c3cc(O)c(O)c4oc5cc(O)cc(O)c5c(=O)c34)[C@H]2C(C)(C)C1
active: NCI-H23 lung -5.6% and -52.4% | NCI-H226 lung 2.7% and -31.2% | HOP-62 NSCLC -16.2% | NCI-H460 lung -41.5% and -57.7% | HOP-92 NSCLC -8.6% and -43.8% | NCI-H522 lung -50.7% and -52.7% | A549/ATCC NSCLC -10% and -37.5% | 786-0 renal -18.9% and -42.3% | COLO 205 colon -44.6%
12.1% (inactive) and -11.1% (active): NCI-H322M lung

CCC(C)C1(C2CCCC2)NC(=O)NC1=O (stereo not given)
inactive: NCI-H23 lung 103% and 101% | NCI-H226 lung 113% and 108% | NCI-H322M lung 99.1% and 115% | HOP-62 NSCLC 98.6% and 102% | NCI-H460 lung 117% and 107% | HOP-92 NSCLC 92.1% | NCI-H522 lung 77.2% and 105% | A549/ATCC NSCLC 100% and 106% | 786-0 renal 104% and 108% | COLO 205 colon 102% and 116%

O=C1NC(=O)C2(CCc3ccccc32)N1 (stereo not given)
inactive: NCI-H23 lung 108% and 89.4% | NCI-H226 lung 101% and 92.9% | NCI-H322M lung 98.8% and 106% | HOP-62 NSCLC 105% and 88.3% | NCI-H460 lung 98.3% and 116% | HOP-92 NSCLC 174% | NCI-H522 lung 98.6% and 80.6% | A549/ATCC NSCLC 97.4% and 91.4% | 786-0 renal 115% and 94.7% | COLO 205 colon 97.4% and 108%

CCN(CC)C(=S)SSC(=S)N(CC)CC
inactive: NCI-H23 lung 91% and 111% | NCI-H226 lung 86.5% and 104% | NCI-H322M lung 84.8% and 102% | HOP-62 NSCLC 82.1% and 88.7% | NCI-H460 lung 62.4% and 111% | HOP-92 NSCLC 90.4% and 110% | NCI-H522 lung 58.1% and 88.8% | A549/ATCC NSCLC 85.5% | 786-0 renal 91.2% and 91.7% | COLO 205 colon 82.9% and 106%

O=C1CCN(Cc2ccccc2)C(=S)N1
inactive: NCI-H23 lung 117% and 100% | NCI-H226 lung 110% and 105% | NCI-H322M lung 92.1% and 93% | HOP-62 NSCLC 101% and 103% | NCI-H460 lung 113% and 105% | HOP-92 NSCLC 70.4% and 92.4% | NCI-H522 lung 114% and 95.1% | A549/ATCC NSCLC 107% and 105% | 786-0 renal 108% and 109% | COLO 205 colon 111% and 108%

O=C(O)C1(C(=O)O)CCC1.[NH2-].[NH2-].[Pt+2]
inactive: NCI-H23 lung 104% and 87.6% | NCI-H226 lung 99% and 98.5% | NCI-H322M lung 99.9% and 110% | HOP-62 NSCLC 98.2% and 105% | NCI-H460 lung 116% and 92.4% | HOP-92 NSCLC 70.1% | NCI-H522 lung 98.3% and 76.1% | A549/ATCC NSCLC 99.3% and 97.5% | 786-0 renal 101% and 98.7% | COLO 205 colon 106% and 115%

CCN(CC)CCCC(CNc1ccnc2cc(Cl)ccc12)c1ccc(Cl)cc1 (stereo not given)
-33.5% (active) and 46.5% (inactive): NCI-H322M lung
4.19% (active) and 25.2% (inactive): NCI-H226 lung
24.3% (inactive) and -63.6% (active): NCI-H460 lung
active: HOP-92 NSCLC -51.5% and -68.6% | NCI-H522 lung -49.4% and -59.6% | 786-0 renal -83.4% and -97.3% | COLO 205 colon -61.9% and -85.6%
4.3% (active) and 61.4% (inactive): A549/ATCC NSCLC
4.57% (active) and 88.8% (inactive): HOP-62 NSCLC
inactive: NCI-H23 lung 48.9% and 54.3%

CN(C)CCCNC1=C(Cl)C(=O)c2ccccc2C1=O
inactive: NCI-H226 lung 102% and 97.7% | NCI-H322M lung 92.4% and 98.7% | HOP-62 NSCLC 78.8% and 85.1% | NCI-H460 lung 78.9% and 83.8% | HOP-92 NSCLC 108% and 107% | A549/ATCC NSCLC 94.3% and 85.1% | 786-0 renal 99.5% and 79.4%
80.4% (inactive) and -30.3% (active): NCI-H522 lung
active: NCI-H23 lung -41.4% and -79.2% | COLO 205 colon -73.7% and -85.8%

CC(=O)NC(Cc1ccccc1)C(=O)Oc1ccc2ccccc2c1 (stereo not given)
inactive: NCI-H23 lung 95.9% and 86.5% | NCI-H226 lung 101% and 106% | NCI-H322M lung 124% and 108% | HOP-62 NSCLC 96.9% and 94.7% | NCI-H460 lung 106% and 107% | HOP-92 NSCLC 78% and 84.9% | NCI-H522 lung 98.2% | A549/ATCC NSCLC 94.7% and 102% | 786-0 renal 110% | COLO 205 colon 93.3% and 105%
